# From PMC12136788
# Numbering of substitutions follows the chain as printed. The full ranking holds about 5,800 sequences; the median of “enrichment r” is about 0.68, and the highest 2% start at about 11. The entries come from a sample that favours the highest values as a whole.
# B1: chr17:44352837:44352938:+|3pUTR|ENSG00000030582|unk|total|mutant (ssRNA)
# RNA: GGGAGUUCUACAGUCCGACGAUCCUGAAGACUCUGCAGCCCUCGGGACCCCACUCGGAGGGUGCCCUCUGCUCAGGCCUCCCCCGCACCUCCCCCUAACCAAAUUCUCCCUGGACCCCAUUCUGAGCUCCCCAUCACCAUGGGCAACAGAGGAUUGAGCAUCA
# B2: ENSG00000107863:be:win_1351|CDS|ENSG00000107863|bound_else_gene|NA|bound_elsewhere_windowed (ssRNA)
# RNA: GGGAGUUCUACAGUCCGACGAUCGUCCAGAUACGGCAACGCAGUGUGUCCCAAGAAAGACUGGAAGAUUCUGUGCUAAUGAAGUAUUGUCCAAGAAGUGCAUCUCAAGGAGCACUGACGUCUCCAUCUGUUAGUUUUAGUAAUCAACAGAGGAUUGAGCAUCA
# B3: chr10:75150949:75151073:+|CDS|ENSG00000156671|unk|FALSE|unique (ssRNA)
# RNA: GGGAGUUCUACAGUCCGACGAUCUGUUCGAAGAUUGGACCCAGAAUACUGGAAGACUAUACUGAGUUGUAUAUAUGUUUUUAUAGUAUUUGGAUUUACAUCUUUCAUUAUGGUUAUAGUCCAUGAGCGAGUGCCUGACAUGCACAACAGAGGAUUGAGCAUCA
# B4: ENSG00000107863:be:win_4151|CDS|ENSG00000107863|bound_else_gene|NA|bound_elsewhere_windowed (ssRNA)
# RNA: GGGAGUUCUACAGUCCGACGAUCAUUCAGCUACUAGUGACUCAACAAAAUCUAAGGGUUCUUGGGGAUCUGGAAAGGAUCAGUAUAGCAGGGAACUGCUUGUGUCCUCCAUCUUUGCAGCUGCUAGUCGCAAGAGGAAGAAGCCAACAGAGGAUUGAGCAUCA
# B5: chr2:224001733:224001845:-|CDS|ENSG00000135919|unk|total|mutant (ssRNA)
# RNA: GGGAGUUCUACAGUCCGACGAUCGGCCUCUGUGACGCUGCCUUCCAUCUGCUCCCACUUCAAUCCUCUGUCUCUCGAGGAACCCGGCUCCAACACGGGGAUCCAGGUUUUCAAUCAGAUUGUGAAGUCGAGGCCUCAUGACAACAACAGAGGAUUGAGCAUCA
# B6: chr12:122341087:122341188:-|CDS|ENSG00000130779|unk|FALSE|bound_elsewhere (ssRNA)
# RNA: GGGAGUUCUACAGUCCGACGAUCAGAAUUUGCUGAACUAAAAACACAAAUAGAGAAAAUGAGACUAGAUUACCAACACGAAAUAGAAAAUUUGCAGAAUCAACAAGACUCUGAACGGGCUGCCCAUGCUAAAGAGAUGGAAGCCAACAGAGGAUUGAGCAUCA
# B7: chr21:14371318:14371404:-|3pUTR|ENSG00000155304|msi1_unk|FALSE|overlapping (ssRNA)
# RNA: GGGAGUUCUACAGUCCGACGAUCUAUGAAUAACAAUCUGAAGUCUUUUCAUAAAAAAAAUUAAUAAACUUUAGUUGUACAUUUAGCCAGUGUUAUUUGAAGUAUGUAACUUUUAAAAUAUUAAGUGUCUUGUAUGAUUAGAAUCAACAGAGGAUUGAGCAUCA
# B8: chr13:52036708:52036809:-|3pUTR|ENSG00000197168|unk|FALSE|unique (ssRNA)
# RNA: GGGAGUUCUACAGUCCGACGAUCGUAGAACUUUUGAAUAUAGCCAUUAAUAUUUUUACUUUAAAGUUUCUAUUAAGAAAUCUUAGGCCGGGCAGUCUCAUCACUUUGGGAGGCCAAGGCAGGCAGAUCAUGAGGUCAGGAGUUCAACAGAGGAUUGAGCAUCA
# B9: ENSG00000070961:be:win_5751|3pUTR|ENSG00000070961|bound_else_gene|NA|bound_elsewhere_windowed (ssRNA)
# RNA: GGGAGUUCUACAGUCCGACGAUCCUAAAAAUUGACCCUAUCAACUGGAGAGCCCACAAGGCAUAGGGAAUAGAGAAAAGGGAAAUGUUUUCAGUUUUCUUUUUUAUUUUGGUUAUGCUUAAAUAUGAAUGUAAUUACCAAAAGCAACAGAGGAUUGAGCAUCA
# B10: chr3:68976711:68977116:-|CDS|ENSG00000163378|control|control|control (ssRNA)
# RNA: GGGAGUUCUACAGUCCGACGAUCCUUUUUAGGAAUACCAAAGUUUUCAACUUUUUCAGCUUUAGAAUUUGUAAAUAUUUUUGUAGAAUAUCAUAUGACUGUAAUUCCAGAGUGUUCCAACUUGUUUAUGAUAUAUUUGGGUAACAACAGAGGAUUGAGCAUCA
# B11: chr6:152987361:152990084:-|three_prime_utr|ENSG00000112031|control|control|control (ssRNA)
# RNA: GGGAGUUCUACAGUCCGACGAUCAGAUUAUCUACUGGAUGAACUUGUACAGUCAUUGAAGGAAUACGCCGAUUAUGAAUCUUUAGUAGAAAUUAUUUCCCAAAAAGUUUAAGUUGAUUUGUUAUUUAUAGACUUUCGUAGCUUCAACAGAGGAUUGAGCAUCA
# B12: chr20:13714314:13714426:-|3pUTR|ENSG00000089048|unk|FALSE|unique (ssRNA)
# RNA: GGGAGUUCUACAGUCCGACGAUCUUUUUCUAGCCAUAAAGGAUGGAAGUCAAGAACUUUUUGUUGUUUAGUCAUGUUAAGUAUAGUUUAUGAAAUUAACUUGUAAAUAAAAGUGUAAAAUAUUUUCAUUAUUUUGUAUAGCACCAACAGAGGAUUGAGCAUCA
# B13: chr10:11920118:11920232:-|3pUTR|ENSG00000151461|unk|FALSE|unique (ssRNA)
# RNA: GGGAGUUCUACAGUCCGACGAUCGUAGUAUAUUUAGUCGGAGAGCACAUCUGUAUGCGACAACUUGAUUACAUCUUUUUUUCUAGCUAUUUUGCAUUUUUUCUUUUACCAUGUUUCAGUUUCUGCAUGUAGAUUUAAAUAAAACAACAGAGGAUUGAGCAUCA
# B14: chr12:39553730:39553837:-|3pUTR|ENSG00000173208|unk|FALSE|unique (ssRNA)
# RNA: GGGAGUUCUACAGUCCGACGAUCGAAGUAUGUUAAGCUAAGCACAGAGAAAAAAAGGCAGCAAGACAUGUUUUAUAAGAUUUUAGCAUUAAGGAAGUAUAUGAUCUGACUUUUCAGAAGAAAAUAAACAAAUGCAUUAUGUAACAACAGAGGAUUGAGCAUCA
# B15: chr7:107202531:107202632:-|3pUTR|ENSG00000164597|msi1|total|mutant (ssRNA)
# RNA: GGGAGUUCUACAGUCCGACGAUCUAUUCUGAGAACUCAUAAAUAAAAUUCAGCCAAGAUUAAUCAAUCAAUCAAUCAAUCAGCCGACGUCAGAGAUAAGCAACUUUUUUUUCCAUUUAUUUGAAAUAAUAUACAAGAAUACCGCAACAGAGGAUUGAGCAUCA
# B16: chr13:52036708:52036809:-|3pUTR|ENSG00000197168|unk|total|mutant (ssRNA)
# RNA: B8 RNA with U25C, A26C, U40C, A41C, U83C, A84C
# Target: T1, UNK ZnF1-6 (called full-length) (human, UniProt Q9C0B0 30-357)
# T1 sequence: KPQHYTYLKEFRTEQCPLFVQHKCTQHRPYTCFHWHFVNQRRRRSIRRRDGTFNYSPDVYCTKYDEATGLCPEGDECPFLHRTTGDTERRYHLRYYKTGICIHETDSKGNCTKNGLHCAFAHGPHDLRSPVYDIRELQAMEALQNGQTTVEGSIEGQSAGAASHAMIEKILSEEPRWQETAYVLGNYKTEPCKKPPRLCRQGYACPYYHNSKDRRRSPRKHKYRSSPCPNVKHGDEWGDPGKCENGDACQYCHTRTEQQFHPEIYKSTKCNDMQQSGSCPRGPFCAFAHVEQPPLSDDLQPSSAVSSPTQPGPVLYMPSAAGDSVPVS
# Assay: nsRBNS (natural sequence RNA bind-n-seq); RBNS binding buffer (assumed for nsRBNS): 25 mM Tris pH 7.5, 150 mM KCl, 3 mM MgCl2, 0.01% Triton X-100, 500 ug/ml BSA, 20 U/ml SUPERase-In, 4 C; UNK is unkempt and MSI1 is Musashi-1; names of the RNAs are library labels; protein concentration not given here; high values mean tight binding
row,Binder,binding signal
1,B1,0.732 enrichment R
2,B2,4.38 enrichment R
3,B3,0.389 enrichment R
4,B4,0.489 enrichment R
5,B5,0.666 enrichment R
6,B6,8.87 enrichment R
7,B7,1.48 enrichment R
8,B8,21 enrichment R
9,B9,0.412 enrichment R
10,B10,9.89 enrichment R
11,B11,1.84 enrichment R
12,B12,62.3 enrichment R
13,B13,21.9 enrichment R
14,B14,0.997 enrichment R
15,B15,1.94 enrichment R
16,B16,2.85 enrichment R
